± gives the standard deviation of the averaged measurements.
Legend:
[1] = test system: CLZ3 (HCA2 human fibroblast dual HR-NHEJ reporter); assay: NHEJ repair efficiency (GFP+ cells) relative to control (log10 fold); higher = more non-homologous end joining; details: 5 µM; doxycycline 0.5 ug/mL
[2] = test system: CLZ3 (HCA2 human fibroblast dual HR-NHEJ reporter); assay: HR repair efficiency (tdTomato+ cells) relative to control (log10 fold); higher = more homologous recombination; details: 5 µM; doxycycline 0.5 ug/mL
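Throughout, for HR repair efficiency (tdTomato+ cells) relative to control: compound given one day before doxycycline, which switches on I-SceI endonuclease expression to create double-strand breaks within the integrated reporter.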
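Throughout, for NHEJ repair efficiency (GFP+ cells) relative to control: compound given one day ahead of doxycycline, which switches on I-SceI endonuclease to cut the chromosomally integrated reporter and create DSBs.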

SMILES	NHEJ repair efficiency (log10) [1]	HR repair efficiency (log10) [2]
CCCCCCCCCCCCCCCCCC(=O)OC [Methyl Stearate]	-0.0143	-0.0898
C[N+](C)(C)[C@H](Cc1c[nH]c2ccccc12)C(=O)[O-] [Hypaphorine]	0.0288	-0.124
COc1cc(-c2oc3cc(O)cc(O)c3c(=O)c2O[C@@H]2O[C@H](CO)[C@@H](O)[C@H](O)[C@H]2O[C@@H]2O[C@@H](C)[C@H](O)[C@@H](O)[C@H]2O)ccc1O [Isorhamnetin-3-O-Nehesperidine]	-0.039	-0.0649
C/C=C1/[C@H](O[C@@H]2O[C@H](CO)[C@@H](O)[C@H](O)[C@H]2O)OC=C(C(=O)OC)[C@H]1CC(=O)OCCc1ccc(O)c(O)c1 [Oleuropein]	0.0183	0.0478
OC[C@H]1O[C@@H](Oc2cc(O)cc(/C=C/c3ccc(O[C@@H]4O[C@H](CO)[C@@H](O)[C@H](O)[C@H]4O)cc3O)c2)[C@H](O)[C@@H](O)[C@@H]1O [Mulberroside A]	0.049	0.234
Oc1ccc2c(c1)OC[C@]1(O)Cc3cc(O)c(O)cc3[C@H]21 [Brazilin]	-0.0322	-0.00638
CCCCCCCCCCCCCCCC(=O)O [Palmitic Acid]	0.0513	0.0657
COc1cc([C@H]2OC[C@H]3[C@@H]2CO[C@H]3c2ccc(OC)c(OC)c2)ccc1O [Phillygenin]	0.129	0.116
O=C(O)C1=C[C@@H](O)[C@@H](O)[C@H](O)C1 [Shikimic Acid]	0.128	0.17
O=c1c(O[C@@H]2O[C@H](CO)[C@@H](O)[C@H](O)[C@H]2O)c(-c2ccc(O)c(O)c2)oc2cc(O)cc(O)c12 [Isoquercitrin]	-0.0426	0.0777
C[C@@H]1O[C@@H](O[C@@H]2[C@H](O)[C@@H](O)[C@H](O[C@H]3CC[C@@]4(C)C(CC[C@]5(C)C4C=C[C@]46OC[C@@]7(CCC(C)(C)CC74)[C@@H](O)C[C@]65C)C3(C)C)O[C@@H]2CO[C@@H]2O[C@H](CO)[C@@H](O)[C@H](O)[C@H]2O)[C@H](O)[C@H](O)[C@H]1O (stereo not given in full) [Saikosaponin c]	-0.0431	-0.104
O=C1c2ccccc2C(=O)c2c(O)c(O)cc(O)c21 [Purpurin]	-0.0313	0.0725
C=C1C(=O)[C@@]23CC[C@@H]4C(C)(C)[C@H](O)CC[C@@]4(C)[C@@H]2[C@@H](O)C[C@@H]1C3 [Tenuifolin A]	-0.0342	-0.13
COc1c(O[C@@H]2O[C@H](CO)[C@@H](O)[C@H](O)[C@H]2O)cc2oc(-c3ccc(O)cc3)cc(=O)c2c1O [Homoplantaginin]	0.0189 ± 0.062	0.0763 ± 0.07
CC1(C)CC[C@]2(C(=O)O)CCC3=C([C@@H](CCl)C[C@@H]4[C@@]5(C)C[C@H](O)[C@H](O)[C@@](C)(C(=O)O)[C@@H]5CC[C@@]34C)[C@@H]2C1 [Senegenin]	-0.0514	-0.031
O=C(C=Cc1ccc(O)c(O)c1)O[C@@H]1C[C@@](O)(C(=O)O)C[C@@H](O)[C@@H]1O [5-Caffeoylquinic Acid]	-0.0761	-0.0365
C[C@@H]1O[C@@H](O[C@H]2[C@H](OC(=O)[C@]34CCC(C)(C)C[C@H]3C3=CC[C@@H]5[C@@]6(C)C[C@H](O)[C@H](O[C@@H]7O[C@H](CO)[C@@H](O)[C@H](O[C@@H]8O[C@H](CO)[C@@H](O)[C@H](O)[C@H]8O)[C@H]7O)C(CO)(CO)[C@@H]6CC[C@@]5(C)[C@]3(C)C[C@H]4O)OC[C@H](O)[C@@H]2O)[C@H](O)[C@H](O)[C@H]1O[C@@H]1OC[C@@H](O)[C@H](O[C@@H]2OC[C@](O)(CO)[C@H]2O)[C@H]1O [Platycodin D2]	-0.00927	-0.252
O=c1ccc2ccc(O)cc2o1 [Umbelliferone]	0.115	0.269
O=C(O)c1cc(O)c2c(c1)C(C1c3cc(CO)cc(O)c3C(=O)c3c(OC4OC(CO)C(O)C(O)C4O)cccc31)c1cccc(OC3OC(CO)C(O)C(O)C3O)c1C2=O (stereo not given) [Sennoside D]	0.274	-0.297
Oc1cc(O)cc(/C=C/c2ccc(O)c(O)c2)c1 [Piceatannol]	0.0759	0.0923
N[C@@H](Cc1ccc(O)c(O)c1)C(=O)O [Levodopa]	0.0328	0.0905
C=C1CC[C@@H]2[C@](C)(CO)[C@H](O)CC[C@@]2(C)[C@H]1C/C=C1\C=COC1=O [Dehydroandrographolide]	0.015	0.116
CC12CCC(CC1=O)C2(C)C (stereo not given) [Camphor]	-0.0599	-0.0168
O=C(O[C@@H]1Cc2c(O)cc(O)cc2O[C@@H]1c1ccc(O)c(O)c1)c1cc(O)c(O)c(O)c1 [Epicatechin Gallate]	-0.236	-0.0859
CC1(C)CC[C@]2(C(=O)O)CC[C@]3(C)C(=CC[C@@H]4[C@@]5(C)CC[C@H](O[C@@H]6O[C@H](C(=O)O)[C@@H](O)[C@H](O[C@@H]7OC[C@@H](O)[C@H](O)[C@H]7O)[C@H]6O)C(C)(C)[C@@H]5CC[C@]43C)[C@@H]2C1 [Momordin Ic]	0.0282	-0.203

SMILES	NHEJ repair efficiency (log10) [1]	HR repair efficiency (log10) [2]
COc1cc(O)c2c(=O)c3c(O[C@@H]4O[C@H](CO)[C@@H](O)[C@H](O)[C@H]4O)ccc(O)c3oc2c1 [Swertianolin]	0.00276	0.201
C[C@@H]1O[C@@H](O[C@H]2[C@H](Oc3cc(O)c4c(c3)O[C@H](c3ccc(O)cc3)CC4=O)O[C@H](CO)[C@@H](O)[C@@H]2O)[C@H](O)[C@H](O)[C@H]1O [Naringin]	-0.127	-0.0146
CCCCCC=CC(=O)CCc1ccc(O)c(OC)c1 [6-Shogaol]	-0.0185	-0.0794
CC(C)[C@@H]1[C@H]2OC(=O)[C@@H]1[C@@H]1CC[C@@H]3CN(C)[C@H]2[C@@]31C [Dendrobine]	0.165	0.272
CCCCCCC[C@H](O)CC(=O)CCc1ccc(O)c(OC)c1 [8-Gingerol]	0.00172	0.0341
CC(=O)OCC1=C[C@@H]2OC(=O)C3=CO[C@@H](O[C@@H]4O[C@H](CO)[C@@H](O)[C@H](O)[C@H]4O)[C@H]1[C@@H]32 [Asperuloside]	0.0752	0.1
C[C@H](N)C(=O)O [Alanine]	0.113	-0.14
CC(CCC(OC1OC(COC2OC(CO)C(O)C(O)C2O)C(O)C(O)C1OC1OC(CO)C(O)C(O)C1O)C(C)(C)O)C1CCC2(C)C3CC=C4C(CCC(OC5OC(COC6OC(CO)C(O)C(O)C6O)C(O)C(O)C5O)C4(C)C)C3(C)C(O)CC12C (stereo not given) [Mogroside Ⅴ]	-0.025	0.0038
C[C@@H]1C(=O)O[C@H]2C[C@@]34O[C@@H]5OC(=O)[C@H](O)[C@@]56[C@H](C(C)(C)C)[C@H](O)C(OC3=O)[C@]64[C@]21O (stereo not given in full) [Ginkgolide J]	0.0205	0.076
C=CCc1ccc(O)c(-c2ccc(O)c(CC=C)c2)c1 [Honokiol]	0.125	0.163
COc1cc(C2Oc3cc([C@H]4Oc5cc(O)cc(O)c5C(=O)[C@@H]4O)ccc3OC2CO)ccc1O (stereo not given in full) [Silybin (Silymarin)]	0.131	0.183
C/C(=C\C(=O)CC(C)C(=O)O)[C@H]1CC(=O)[C@@]2(C)C3=C(C(=O)C[C@]12C)[C@@]1(C)CC[C@H](O)C(C)(C)[C@@H]1C[C@@H]3O (stereo not given in full) [Ganoderenic Acid B]	0.000561	0.021
CC(C)=CCC[C@](C)(O)[C@H]1CC[C@]2(C)[C@@H]1[C@H](O)C[C@@H]1[C@@]3(C)CC[C@H](O[C@@H]4O[C@H](CO)[C@@H](O)[C@H](O)[C@H]4O[C@@H]4O[C@H](CO)[C@@H](O)[C@H](O)[C@H]4O)C(C)(C)[C@@H]3CC[C@]12C [R-Ginsenoside Rg3]	0.0761	-0.0174
COc1ccc(-c2oc3c(CC=C(C)C)c(O[C@@H]4O[C@H](CO)[C@@H](O)[C@H](O)[C@H]4O)cc(O)c3c(=O)c2O[C@@H]2O[C@@H](C)[C@H](O)[C@@H](O)[C@H]2O)cc1 [Icarrin]	-0.0369	0.0409
Cc1ccc(C(C)C)cc1 [p-Cymene]	0.065	0.196
C[C@@H]1CC[C@]2(C(=O)O[C@@H]3O[C@H](CO)[C@@H](O)[C@H](O)[C@H]3O)CC[C@]3(C)C(=CC[C@@H]4[C@@]5(C)CC[C@H](O)[C@@](C)(CO)[C@@H]5CC[C@]43C)[C@@H]2[C@]1(C)O [Pedunculoside]	0.0473	0.237
COc1c(O)cc2oc(-c3ccccc3)cc(=O)c2c1O [Oroxylin A]	0.0844	0.0534
CCCCCCCCCC(=O)CC(O)S(=O)(=O)O (stereo not given) [Sodium Houttuyfonate]	0.024	0.102
O=C(O)CC(O)(CC(=O)O)C(=O)O [Citric Acid]	-0.0431	-0.109
OC[C@H]1O[C@H](OC[C@H]2O[C@@H](O[C@@H]3OC=C[C@H]4[C@H](O)[C@@H]5O[C@]5(CO)[C@@H]34)[C@H](O)[C@@H](O)[C@@H]2O)[C@H](O)[C@@H](O)[C@H]1O [Rehmannioside A]	0.0412	-0.0566
O=C1C[C@@H](c2ccccc2)Oc2cc(O)cc(O)c21 [Pinocembrin]	0.123	0.0891
CC(=O)O[C@H]1[C@H](OCCc2ccc(O)c(O)c2)O[C@H](CO)[C@@H](OC(=O)/C=C/c2ccc(O)c(O)c2)[C@@H]1O[C@@H]1O[C@@H](C)[C@H](O)[C@@H](O)[C@H]1O [2-Acetylacteoside]	-0.00932	-0.164
Cc1c(S(=O)(=O)O)oc2c1C(=O)C(=O)c1c-2ccc2c1CCCC2(C)C [Tanshinone Iia Sodium Sulfonate]	0.0248	0.126
COc1ccc(/C=C/C(=O)O)cc1O [Isoferulic Acid]	-0.101	0.0607
O=C(O)CCC(=O)O [Succinic acid]	0.006	0.102

Source: the supplement of paper PMC7380943
